# PLK1 PBD block: qHTS for Inhibitors of PLK1-PDB (polo-like kinase 1 - polo-box domain): Primary Screen | Plk1 PBD binding of FITC phosphopeptide, fluorescence polarization | AID 720504, 2013 | 360,000 tested, 2.8% active | Potency, µM, inactives show max response, negative = inhibition, hits mostly inhibitors; note: series mostly up to about 57 µM; % is set by controls: 0 for no effect and ±100 for the full control effect; nearly all actives have a fitted effect of over 65% in size
# Target sequence (P53350 whole entry, looked up, the tested form may be a part): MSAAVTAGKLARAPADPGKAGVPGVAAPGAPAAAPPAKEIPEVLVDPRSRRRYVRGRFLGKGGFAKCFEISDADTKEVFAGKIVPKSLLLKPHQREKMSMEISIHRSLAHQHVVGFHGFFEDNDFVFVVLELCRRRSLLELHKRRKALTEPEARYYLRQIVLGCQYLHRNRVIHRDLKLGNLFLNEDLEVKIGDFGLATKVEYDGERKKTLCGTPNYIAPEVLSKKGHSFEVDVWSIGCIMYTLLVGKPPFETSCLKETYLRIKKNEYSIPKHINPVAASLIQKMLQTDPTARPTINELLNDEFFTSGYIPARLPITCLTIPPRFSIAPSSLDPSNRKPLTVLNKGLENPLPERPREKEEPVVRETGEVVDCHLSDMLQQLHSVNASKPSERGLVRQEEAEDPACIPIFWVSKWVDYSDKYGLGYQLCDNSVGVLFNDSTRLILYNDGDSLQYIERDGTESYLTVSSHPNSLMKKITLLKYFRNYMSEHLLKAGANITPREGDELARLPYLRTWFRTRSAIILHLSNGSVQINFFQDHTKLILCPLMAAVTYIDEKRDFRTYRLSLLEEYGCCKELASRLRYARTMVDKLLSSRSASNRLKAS
# G9a inh: qHTS Assay for Inhibitors of Histone Lysine Methyltransferase G9a | Potency, µM (titrated, usually from 102 µM), inactives show at the highest dose activity, negative = inhibition, hits mostly inhibitors | AID 504332, 2011 | Histone-lysine N-methyltransferase EHMT2 (Homo sapiens), Q96KQ7 | 350,000 tested, 8.8% active | G9a H3K9 monomethylation, AlphaScreen, 2 h; note: % is set by controls: 0 for no effect and ±100 for the full control effect; nearly all actives have a fitted effect of over 75% in size
#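 Compounds were preincubated with 20 nM G9a for 15 min, after which biotinylated H3K9 peptide (500 nM) and SAM (20 uM) started a 2 h room-temperature reaction. Monomethylated product was quantified by antibody-based AlphaScreen chemiluminescence.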
# BAZ2B inh: qHTS Assay for Inhibitors of BAZ2B; Bromodomain adjacent to zinc finger domain protein 2B (Homo sapiens), Q9UIF8; AlphaScreen BAZ2B-H3K14Ac peptide displacement; Potency, µM (series often up to 114 µM), for inactives: top-dose activity change, negative = inhibition, usual class: inhibitors; 360,000 tested, 4.4% active; AID 504333, 2011; note: % is set by controls: 0 for no effect and ±100 for the full control effect; nearly all actives have a fitted effect of over 60% in size
#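 Inhibition is scored as reduced AlphaScreen emission. The BAZ2B/b-H3(5-23)K14Ac complex (50 nM each) in PBS pH 7.4, 0.01% Tween-20 meets compound (up to 110 uM) for 30 min at RT before bead addition.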
# Sfp inh: qHTS Assay for Inhibitors of Bacillus subtilis Sfp phosphopantetheinyl transferase (PPTase); 4'-phosphopantetheinyl transferase ffp (Bacillus subtilis), Q9F4F7; Biochemical Sfp PPTase activity, qHTS; Potency, µM, inactives show largest response in the series, negative = inhibition, most hits filed as inhibitors; 310,000 tested, 3.5% active; AID 1490, 2009;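 note: the enzyme is Sfp with the accession as filed and its product quenches rhodamine fluorescence; 0% = enzyme reaction without inhibitor and -100% = no enzyme wells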
#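 Reaction rates are the 30-min fluorescence difference (ex 525, em 598 nm) in wells containing 15 nM Sfp, 5 uM rhodamine-CoA and 12.5 uM BHQ-2-YbbR at pH 7.6 with 10 mM MgCl2.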
# HP1b chromo inh: HTS for Inhibitors of HP1-beta Chromodomain Interactions with Methylated Histone Tails; Chromobox protein homolog 1 (Homo sapiens), P83916; AlphaScreen HP1-beta / biotin-H3K9me3 peptide binding; Potency, µM (doses to about 114 µM), inactives show at the highest dose activity change, negative = inhibition, most hits filed as inhibitors; 390,000 tested, 0.56% active; AID 540317, 2011; note: nearly all actives have a fitted effect of over 70% in size
#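 HP1-beta protein (50 nM final) preincubated 30 min at room temperature with biotinylated H3(1-18)K9me3 peptide (50 nM) in PBS pH 7.4, 0.01% Tween-20, then compound added for 30 min. AlphaScreen streptavidin donor/nickel chelate acceptor beads (10 ug/mL final), 30 min dark, luminescence read.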
# JMJD2A Tudor inh: qHTS Assay for Inhibitors of JMJD2A-Tudor Domain. Lysine-specific demethylase 4A (Homo sapiens), O75164. AlphaScreen JMJD2A-Tudor / H3K4me3 peptide binding. Potency, µM (top dose mostly 114 µM), without a hit: at the highest dose activity change, negative = inhibition, actives largely listed as inhibitors. 390,000 tested, 4.4% active. AID 504339, 2011; note: % is set by controls: 0 for no effect and ±100 for the full control effect; nearly all actives have a fitted effect of over 50% in size
# * marks the source's active call; other numbers are inactive results; u = inconclusive; x = no result given; [ ] = remark or other dose. The list is not random: actives were taken first. Their share in the collection is about 12%. Calls come from the whole dose curve; as a rule, active = well fitted curve in the direction sought with a large enough effect; inconclusive = small, poorly fitted or top-dose-only effect, or another doubt; inactive = no such curve, though single readings can be large; an effect the other way counts as inactive or inconclusive. Potency is the fitted concentration of half-maximal effect.
SMILES,PLK1 PBD block,G9a inh,BAZ2B inh,Sfp inh,HP1b chromo inh,JMJD2A Tudor inh
Cc1cc(C(F)F)n2ncc(C(=O)O)c2n1,1%,-34%[0.0925 µM],-2%,6%,33%,-16%
O=C(CSCc1ccco1)Nc1cc(C(F)(F)F)ccc1N1CCOCC1,-23%,u,-32%,56µM*,19%,-16%
CC(=O)NC1=NN(C(C)=O)C2(S1)C(=O)N(C(C)=O)c1ccc(C)cc12 (stereo not given),27µM*,-7%[59 µM],-7%,7%,-16%,u
CNc1ncnc2c1ncn2[C@H]1C[C@H](O)[C@@H](CO)O1,x,43%[59 µM],x,18%,x,x
O=S(NCc1ccco1)C12CC3CC(CC(C3)C1)C2 (stereo not given),u,6.3µM*,-1%,-29%,-2%,-35%
CCOC(=O)c1nn(C)c(=S)n(C)c1=O,9%,x,x,x,31%,-6%
CN(N=Cc1ccccc1)C(=S)Nc1ccccc1,-16%,x,x,x,x,x
COc1ccccc1N1CCN(Cc2ccc(C(=O)O)cc2)CC1,-13%,7%,-21%,20%,45%,6%
CCCc1cc(=O)oc2cc(C)cc(OC(C)C(=O)NCc3ccccn3)c12 (stereo not given),-17%,1%,-21%,15%,52%,-6%
N#Cc1ccccc1OCC(=O)NCC(c1ccc(F)cc1)N1CCOCC1 (stereo not given),-6%,-9%[2.33 µM],7%,x,40%,-6%
CCOC(=O)c1c(-c2ccc(C)cc2)csc1NC(=O)c1cc(=O)c2ccc(C)cc2o1,x,-20%[59 µM],-3%,x,15%,-7%
O=C(Nc1ccc2oc(-c3cccnc3)nc2c1)c1ccc(Br)o1,-16%,20µM*,-8%,50µM*,12%,-13%
O=S(=O)(NCC(c1ccco1)N1CCOCC1)c1ccc(F)cc1 (stereo not given),x,11%[59 µM],-2%,x,5%,-15%
CCCCOC(=O)C1CCCC(C(=O)OCCCC)N1 (stereo not given),-2%,50µM*,-1%,16%,38%,-31%
CCCc1nc2ccccc2c(C(=O)N(CC)CC(=O)NCc2cccs2)c1CC,-2%,35µM*,8%,x,22%,3%
NS(=O)(=O)c1ccc(N/N=C/c2ccc(O)c(O)c2O)c([N+](=O)[O-])c1,3µM*,x,35µM*,4µM*,13µM*,8.9µM*
O=Cc1s/c(=N\S(=O)(=O)c2ccccc2)n(CCCCl)c1Cl,4.7µM*,45µM*,-16%,-64%,38%,-17%
Cn1cnc2cc(NC(=O)c3ccco3)ccc21,-4%,-23%[12.7 µM],-5%,16%,21%,-12%
C=CCOc1ccc(C2NC(=S)NC3=C2CCc2ccccc23)cc1 (stereo not given),u,22µM*,u,-2%,0%,u
Cc1ccc2c(c1)[nH]c1c(=O)n(Cc3ccco3)cnc12,27µM*,-8%,-16%,-6%,3%,-9%[11.4 µM]
CN1CCc2c(cc(O)c(O)c2Cl)C(c2cccc(Cl)c2)C1 (stereo not given),x,8.9µM*,x,x,x,x
Nc1nnc(-c2cccc(F)c2)s1,u,-27%,-11%,-8%,-24%,-17%
Cc1ccc(NC(=O)[C@@H](c2ccccc2)N2Cc3ccccc3C2=O)cc1,x,-6%[59 µM],-25%,x,19%,-19%
O=C(CSc1nc(-c2ccco2)nc2cc(=O)[nH]n12)Nc1ccccc1Cl,x,-4%[59 µM],-16%,x,23%,-3%

# High-throughput results deposited in PubChem by National Center for Advancing Translational Sciences (NCATS).
